According to PubChem BioAssay (NCATS):
Where “and” joins values, the source holds several entries; their conditions need not be identical. Equal values may be shown once. Results filed as inconclusive are left out. Where a call stands in place of a potency, no number is given. Calls of active or inactive are those of the source. Calls follow the shape of the dose curve; as a rule, active = well fitted curve in the direction sought with a large enough effect; inconclusive = small, poorly fitted or top-dose-only effect, or another doubt; inactive = no such curve, though single readings can be large; an effect the other way counts as inactive or inconclusive.

Columns and labels:
[1] = NS1 protein of Zika virus - qHTS assay to identify small molecule inhibitors in human HEK 293 cells (AID 1347053); also: nearly all actives have a fitted effect of over 55% in size
Procedure, shortened: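 HEK 293 cells pretreated with compound for 1 h, then infected with ZIKV MR766 (MOI 0.5) for 24 h at 37 C. NS1 detected by TR-FRET with two anti-NS1 antibodies; normalized to uninfected (0%) and infected (100%) wells.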

[2] = qHTS of pediatric cancer cell lines to identify multiple opportunities for drug repurposing: Primary screen for TC32 cells (AID 1347089); also: nearly all actives have a fitted effect of over 60% in size
Procedure, shortened: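 In the primary qHTS, MIPE compounds were tested at 11 concentrations (0.78 nM to 46 µM) and NPC compounds at 8 (0.59 nM to 46 µM) on TC32 cells for 48 h. CellTiter-Glo luminescence gave viability.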

[3] = qHTS of pediatric cancer cell lines to identify multiple opportunities for drug repurposing: Primary screen for DAOY cells (AID 1347090); also: nearly all actives have a fitted effect of over 55% in size
Procedure, shortened: (§1)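 Cell viability, CellTiter-Glo luminescence; 500-1,000 cells/well, 8- or 11-point titration, 48 h compound exposure at 37 degrees C, 5% CO2. Controls: DMSO neutral, bortezomib 2.3 µM final as positive.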

[4] = qHTS of pediatric cancer cell lines to identify multiple opportunities for drug repurposing: Primary screen for SJ-GBM2 cells (AID 1347091)
Procedure, shortened: as §1
Potency is read from the fitted curve at half-maximal effect.

| SMILES | Potency [1] | Potency [2] | Potency [3] | Potency [4] |
| --- | --- | --- | --- | --- |
| COc1ccc2nc(S(=O)Cc3ncc(C)c(OC)c3C)[nH]c2c1 (stereo not drawn) | inactive | inactive | inactive | inactive |
| O=c1[nH]c(-c2ccc(C(F)(F)F)cc2)nc2c1CSCC2 | inactive | inactive |  | inactive |
| NC(=O)c1ccc(-c2nc(-c3ccc4c(c3)OCO4)c(-c3ccccn3)[nH]2)cc1 | inactive | inactive | inactive | inactive |
| O=C(NOC[C@H](O)CO)c1ccc(F)c(F)c1Nc1ccc(I)cc1F | inactive | inactive | 18.7 µM (active) |  |
| Cc1c(C)c2c(c(C)c1O)CCC(C)(COc1ccc(CC3SC(=O)NC3=O)cc1)O2 (stereo not drawn) | inactive | inactive | inactive | inactive |
| Cn1cc(-c2ccc3nnc(C(F)(F)c4ccc5ncccc5c4)n3n2)cn1 | inactive | inactive | inactive |  |
| CC(C)(C)OC(=O)CN(Cc1ccc(Cl)cc1)Cc1ccc([N+](=O)[O-])s1 | inactive | inactive | inactive | inactive |
| Cc1ccnc(NS(=O)(=O)c2ccc(NC(=O)Nc3ccc(S(=O)(=O)Nc4nccc(C)n4)cc3)cc2)n1 | inactive | inactive | inactive | 16.6 µM (active) |
| CC(C)OC(=O)C1=CN(C(=O)c2ccc(F)c(F)c2)CC(C)(C)c2c1[nH]c1ccccc21 | inactive | inactive | inactive | inactive |
| Cc1cc(SCc2sc(-c3ccc(C(F)(F)F)cc3)nc2C)ccc1OCC(=O)O | inactive | inactive | inactive |  |
| CO[C@@H]1[C@H](N(C)C(=O)c2ccccc2)C[C@H]2O[C@]1(C)n1c3ccccc3c3c4c(c5c6ccccc6n2c5c31)C(=O)NC4 |  |  |  | 0.833 µM (active) |
| S=C(NCc1ccc2c(c1)OCO2)N1CCN(c2ncnc3c2oc2ccccc23)CC1 |  | inactive | 2.15 µM (active) |  |
| Cc1ccc(-n2nc(C(C)(C)C)cc2NC(=O)Nc2ccc(OCCN3CCOCC3)c3ccccc23)cc1 | inactive | inactive |  | inactive |
| Cc1c(CN2CCN(C(=O)C(C)C)CC2)sc2c(N3CCOCC3)nc(-c3cnc(N)nc3)nc12 |  | 0.466 µM (active) | 0.469 µM (active) | 0.132 µM (active) |
| O=C(C1CC1)N1CC[C@@H](Cn2c(-c3ccc(-c4ccc5occc5c4)cc3)nc3cnccc32)C1 |  | inactive | inactive |  |
| Cc1cc(-c2ccc(CC(=O)Nc3ccc(-c4cccnc4)cc3)cc2)ccn1 |  | inactive |  |  |
| CC1(C)Cc2c(-c3ccccc3)c(-c3ccc(Cl)cc3)c(CC(=O)O)n2C1 |  | inactive |  |  |
| CCCCCCCc1ccc(CCc2cccc(O)c2C(=O)O)cc1 |  | inactive |  |  |
| CCc1cc(Nc2nccc(-c3c(-c4ccc(OC)c(C(=O)Nc5c(F)cccc5F)c4)nc4ccccn34)n2)c(OC)cc1N1CCC(N2CCN(S(C)(=O)=O)CC2)CC1 | 26.4 µM (active) | inactive |  | inactive |
| CCC(C)(C)C(=O)O[C@H]1C[C@@H](C)C=C2C=C[C@H](C)[C@H](CC[C@@H]3C[C@@H](O)CC(=O)O3)[C@H]21 | inactive |  | 6.68 µM (active) and 5.9 µM (active) | 3.35 µM (active) and 14.8 µM (active) |
| COCC(=O)NCC=Cc1ccc2ncnc(Nc3ccc(Oc4ccc(C)nc4)c(C)c3)c2c1 |  | inactive |  |  |
| OCCC#Cc1nc(-c2ccc(F)cc2)c(-c2ccncc2)n1CCCc1ccccc1 | inactive | inactive |  | 23.5 µM (active) |
| Cc1n[nH]c(C)c1Cc1sc2c(c1C(=O)N1C[C@H](O)CO1)c(=O)n(C)c(=O)n2CC(C)C | inactive |  | inactive |  |
| Cc1cc2c(F)c(Oc3ncnn4cc(OC[C@@H](C)O)c(C)c34)ccc2[nH]1 | 0.935 µM (active) |  |  | 10.5 µM (active) |
| COc1cc2nccc(Oc3ccc(NC(=O)NC4CC4)c(Cl)c3)c2cc1C(N)=O |  |  | 4.69 µM (active) | 0.526 µM (active) |
| CN(C)c1ccc(C2Nc3ccc4ccccc4c3C3=C2C(=O)CC(C)(C)C3)cc1Br (stereo not drawn) |  | inactive | inactive |  |
| COc1ccc(COc2cc3oc(=O)c4cc(C(C)O)ccc4c3cc2OC)cc1 (stereo not drawn) | inactive | inactive |  | 10.5 µM (active) |
| O=C(Nc1cccnc1)N1CCC(Cc2cccc(Oc3ccc(C(F)(F)F)cn3)c2)CC1 |  | inactive | 14.8 µM (active) | 18.7 µM (active) |
| COc1cccc2cc(-c3nc(C4CCC(C(=O)O)CC4)n4ncnc(N)c34)[nH]c12 (stereo not drawn) | inactive |  |  | 0.935 µM (active) |
| CC(C)(N)C(=O)N[C@H](COCc1ccccc1)C(=O)N1CCC2(CC1)CN(S(C)(=O)=O)c1ccccc12 |  | inactive | inactive |  |
